# Experimental data reported in PubChem BioAssay (NCATS).
# Inconclusive results are not listed. Calls of active or inactive are those of the source. Calls follow the shape of the dose curve; as a rule, active = well fitted curve in the direction sought with a large enough effect; inconclusive = small, poorly fitted or top-dose-only effect, or another doubt; inactive = no such curve, though single readings can be large; an effect the other way counts as inactive or inconclusive.
# Assays:
# [1] = Quantitative High-Throughput drug screen in 47 multiple myeloma cell lines against the NCATS MIPE library collection: KMM1_JCRB cell viability assay (AID 1918960); also: nearly all actives have a fitted effect of over 30% in size
# Summary of the method: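 500 cells/well; MIPE 4.0 library pinned in; 48 h, 37 °C, 5% CO2; CellTiter-Glo ATP luminescence. Controls: DMSO = 100% viability, medium only = 0%.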
# [2] = Quantitative High-Throughput drug screen in 47 multiple myeloma cell lines against the NCATS MIPE library collection: Karpas417_ECACC cell viability assay (AID 1918961); conditions: Karpas417 myeloma viability, CellTiter-Glo ATP luminescence, 48 h; viability (% of DMSO): at 45.8 µM (top of the series)
# Summary of the method: (§1)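 CellTiter-Glo luminescence (ATP) after 48 h compound exposure, 37C/5% CO2; 500 cells/well; MIPE 4.0 approved/investigational drugs pinned in; DMSO = 100%, media only = 0% viability.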
# [3] = Quantitative High-Throughput drug screen in 47 multiple myeloma cell lines against the NCATS MIPE library collection: KHM11_PLB cell viability assay (AID 1918962); also: nearly all actives have a fitted effect of over 35% in size
# Summary of the method: (§2)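 Steps: seed 500 cells per well; pin-transfer MIPE 4.0 library; incubate 48 h at 37C, 5% CO2, humidified; add CellTiter-Glo, 5 min room temperature; read luminescence.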
# [4] = Quantitative High-Throughput drug screen in 47 multiple myeloma cell lines against the NCATS MIPE library collection: JIM3_ECACC cell viability assay (AID 1918963; also: nearly all actives have a fitted effect of over 35% in size)
# Summary of the method: as §2
# [5] = Quantitative High-Throughput drug screen in 47 multiple myeloma cell lines against the NCATS MIPE library collection: JIM1_ECACC cell viability assay (AID 1918964)
# Summary of the method: (§3)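 qHTS of the MIPE 4.0 collection: 500 myeloma cells/well, 48 h drug exposure at 37C in 5% CO2, then CellTiter-Glo for 5 min at room temperature before luminescence reading.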
# [6] = Quantitative High-Throughput drug screen in 47 multiple myeloma cell lines against the NCATS MIPE library collection: INA6_PLB cell viability assay (AID 1918965; also: nearly all actives have a fitted effect of over 55% in size)
# Summary of the method: as §1
# [7] = Quantitative High-Throughput drug screen in 47 multiple myeloma cell lines against the NCATS MIPE library collection: JJN3_DSMZ cell viability assay (AID 1918966; also: nearly all actives have a fitted effect of over 50% in size)
# Summary of the method: as §3
# [8] = Quantitative High-Throughput drug screen in 47 multiple myeloma cell lines against the NCATS MIPE library collection: H1112_PLB cell viability assay (AID 1918967; also: nearly all actives have a fitted effect of over 30% in size)
# Summary of the method: as §3
# [9] = Quantitative High-Throughput drug screen in 47 multiple myeloma cell lines against the NCATS MIPE library collection: Karpas25_ECACC cell viability assay (AID 1918968; also: nearly all actives have a fitted effect of over 35% in size)
# Summary of the method: as §3
# [10] = Quantitative High-Throughput drug screen in 47 multiple myeloma cell lines against the NCATS MIPE library collection: KMS27_JCRB cell viability assay (AID 1918970); conditions: KMS27 myeloma cells, CellTiter-Glo ATP viability, 48 h; viability (% of DMSO): at 45.8 µM (top of the series); also: nearly all actives have a fitted effect of over 30% in size
# Summary of the method: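 KMS27_JCRB myeloma cells, 500 per well, exposed 48 h at 37 C, 5% CO2 to MIPE 4.0 compounds. Viability from ATP by CellTiter-Glo luminescence, normalized to DMSO (100%) and medium-only (0%) wells.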
# Potency is read from the fitted curve at half-maximal effect.
SMILES,Potency [1],Potency [2],Potency [3],Potency [4],Potency [5],Potency [6],Potency [7],Potency [8],Potency [9],Potency [10]
Cn1cc(CNCC2CCN(c3ncc(C(=O)NO)cn3)CC2)c2ccccc21,0.0418 µM (active),0.0166 µM (active),0.0662 µM (active),0.132 µM (active),0.0743 µM (active),0.001 µM (active),0.0296 µM (active),0.0332 µM (active),0.0118 µM (active),0.0166 µM (active)
NC(=NCCCCCCN=C(N)N=C(N)Nc1ccc(Cl)cc1)N=C(N)Nc1ccc(Cl)cc1,18.7 µM (active),20.9 µM (active),5.9 µM (active),8.33 µM (active),23.5 µM (active),1.66 µM (active),3.32 µM (active),2.64 µM (active),2.96 µM (active),16.6 µM (active)
Cc1cnc(Nc2ccc(N3CCN(C)CC3)cc2)nc1Nc1cccc(S(=O)(=O)NC(C)(C)C)c1,1.66 µM (active),0.372 µM (active),1.87 µM (active),3.72 µM (active),0.662 µM (active),0.418 µM (active),2.96 µM (active),5.9 µM (active),1.66 µM (active),
CCCNC(=O)[C@H]1O[C@H]1C(=O)N[C@H](C(=O)N1CCC[C@@H]1C(=O)OC)C(C)CC (stereo partly specified),9.35 µM (active),2.96 µM (active),33.2 µM (active),16.6 µM (active),,16.6 µM (active),2.96 µM (active),,14.8 µM (active),5.9 µM (active)
CCS(=O)(=O)Nc1ccc2[nH]c(O)c(C(=Nc3ccc(CN4CCCCC4)cc3)c3ccccc3)c2c1,3.72 µM (active),0.105 µM (active),0.418 µM (active),0.209 µM (active),0.059 µM (active),0.469 µM (active),0.743 µM (active),,0.235 µM (active),0.132 µM (active)
COc1cccc2c1C(=O)c1c(O)c3c(c(O)c1C2=O)C[C@@](O)(C(=O)CO)C[C@@H]3O[C@H]1C[C@H](N)[C@H](OC2CCCCO2)[C@H](C)O1 (stereo partly specified),inactive,inactive,2.09 µM (active),3.72 µM (active),,0.469 µM (active),1.87 µM (active),1.48 µM (active),1.05 µM (active),inactive
NC(=O)Nc1sc(-c2ccc(F)cc2)cc1C(N)=O,0.209 µM (active),0.0743 µM (active),0.833 µM (active),4.69 µM (active),0.0743 µM (active),0.332 µM (active),0.418 µM (active),,0.418 µM (active),0.166 µM (active)
N#Cc1cc(NC(=O)Nc2nnc(-c3ccncc3)s2)ccc1-c1cn[nH]c1,inactive,inactive,inactive,inactive,inactive,inactive,,inactive,inactive,inactive
COc1cc(O)c2c(c1)C1OC1C[C@H](O)[C@H](O)C(=O)C=CC[C@H](C)OC2=O (stereo partly specified),4.18 µM (active),0.469 µM (active),0.296 µM (active),3.72 µM (active),2.96 µM (active),2.96 µM (active),5.26 µM (active),5.26 µM (active),3.32 µM (active),7.43 µM (active)
OCCNC1CCCc2c1[nH]c1ccc(-c3ccccc3)cc21 (stereo unspecified),18.7 µM (active),10.5 µM (active),9.35 µM (active),18.7 µM (active),,7.43 µM (active),,20.9 µM (active),9.35 µM (active),23.5 µM (active)
COc1cc(C=CC(=O)CC(=O)C=Cc2ccc(O)c(OC)c2)ccc1O,4.81 µM (active),4.81 µM (active),6.05 µM (active),4.81 µM (active),3.4 µM (active),1.52 µM (active),13.6 µM (active),6.79 µM (active),0.96 µM (active),3.03 µM (active)
O=C(C=Cc1ccc(CN(CCO)CCc2c[nH]c3ccccc23)cc1)NO,0.105 µM (active),0.105 µM (active),0.209 µM (active),0.332 µM (active),0.132 µM (active),0.0296 µM (active),0.0935 µM (active),0.187 µM (active),0.059 µM (active),0.105 µM (active)
